The panel holds about 79,000 compounds, 15% with a hit somewhere; the sample as a whole holds those more often. A number with no mark means an inactive call. Active and inactive are the calls of the source. Rule as the data show it: active = growth inhibition above about 70%; inactive = the rest.
What was measured:
[1] = NCI Yeast Anticancer Drug Screen. Data for the rad50 strain (AID 155);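 also: 0% = growth of vehicle-only cultures of the same strain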; details: S. cerevisiae rad50 strain growth inhibition, active compounds read high
Method in brief: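 Genetically altered yeast (DNA repair pathway); compound treatment; growth inhibition vs vehicle ctrl.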

[2] = NCI Yeast Anticancer Drug Screen. Data for the mec2-1 strain (AID 157); details: S. cerevisiae mec2-1 strain, active compounds read high
Method in brief: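 Yeast mec2-1 mutant treated with compound. Readout: growth inhibition vs vehicle controls.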

[3] = NCI Yeast Anticancer Drug Screen. Data for the sgs1 mgt1 strain (AID 161);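 also: 0% = growth of cultures given vehicle only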; details: S. cerevisiae sgs1 mgt1 strain, active compounds read high
Method in brief: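 Test agents were incubated with a DNA-repair-mutant yeast strain. Growth was then read and compared against vehicle-treated controls.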

[4] = NCI Yeast Anticancer Drug Screen. Data for the cln2 rad14 strain (AID 165);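 also: 0% = growth equal to vehicle treated cultures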; details: S. cerevisiae cln2 rad14 strain, active compounds read high
Method in brief: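 cln2 rad14 yeast strain; compound exposure; growth inhibition read vs vehicle controls.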

[5] = NCI Yeast Anticancer Drug Screen. Data for the bub3 strain (AID 167); details: S. cerevisiae bub3 mutant strain, active compounds read high
Method in brief: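 Yeast carrying a defined mutation is treated with each compound, and growth is compared with that of vehicle-exposed cells to give inhibition.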

[6] = NCI Yeast Anticancer Drug Screen. Data for the mlh1 rad18 strain (AID 175); details: S. cerevisiae mlh1 rad18 strain growth inhibition, active compounds read high
Method in brief: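 Yeast w/ defined DNA-repair lesions; compound exposure; growth vs vehicle controls → % inhibition.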

[7] = at 5.0 µM (retest, dose inferred, filed as 0.5)
[8] = at 50.0 µM (retest, dose inferred, filed as 5.0)

Structure (SMILES)	growth inhibition [1, 7]	growth inhibition [1, 8]	growth inhibition ([1]; at 50.0 µM)	growth inhibition [2, 7]	growth inhibition [2, 8]	growth inhibition ([2]; at 50.0 µM)	growth inhibition [3, 7]	growth inhibition [3, 8]	growth inhibition ([3]; at 50.0 µM)	growth inhibition [4, 7]	growth inhibition [4, 8]	growth inhibition ([4]; at 50.0 µM)	growth inhibition [5, 7]	growth inhibition [5, 8]	growth inhibition ([5]; at 50.0 µM)	growth inhibition [6, 7]	growth inhibition [6, 8]	growth inhibition ([6]; at 50.0 µM)
COc1cc(C2C(C(=O)Nc3ccc(Cl)c(Cl)c3)=C(C)NC(C)=C2C(=O)Nc2ccc(Cl)c(Cl)c2)ccc1O	19%	19%	91% (active)	-4%	-4%	90.6% (active)	2%	2%	88.7% (active)	7%	7%	88.8% (active)	13%	13%	91.2% (active)	8%	8%	89.5% (active)
Cc1cc(Br)c(NC(=O)CBr)cc1C	-1%	95% (active)	42.3%	-3%	97% (active)	73.3% (active)	-1%	97% (active)	72% (active)	-2%	94% (active)	46.9%	-1%	96% (active)	40.5%	-2%	96% (active)	81.5% (active)
COC(=O)C1(C)CCCC2(C)C3CC(=O)C(C(C)C)=CC3(O)CCC12 (stereo not given)	7%	8%	10.7%	-1%	-3%	-3.25%	4%	-15%	3.1%	-75%	-27%	13.7%	5%	2%	0.8%	15%	19%	-5.95%
CC(=O)Nc1ccccc1C(O)(c1ccccc1)c1ccccc1	-2%	0%	14.4%	-5%	-2%	35.2%	-5%	1%	16.4%	2%	-2%	9.45%	-2%	2%	14.7%	-5%	1%	-31.2%
CCOC(CCCl)OCC	0%	2%	7.35%	0%	4%	5.7%	-1%	1%	-2.9%	0%	-5%	89.2% (active)	1%	-3%	2.35%	0%	3%	13.3%
O=C1/C(=C/c2ccc([N+](=O)[O-])cc2)Sc2scc(-c3cccc([N+](=O)[O-])c3)[n+]21	69%	98% (active)	83.5% (active)	69%	98% (active)	89.5% (active)	96% (active)	99% (active)	90.6% (active)	53%	98% (active)	90.6% (active)	99% (active)	99% (active)	87% (active)	51%	99% (active)	91.1% (active)
N=c1c2ccccc2cc2c3ccccc3ccn12	45%	93% (active)	97.3% (active)	47%	97% (active)	98% (active)	56%	95% (active)	97.8% (active)	54%	93% (active)	86% (active)	57%	95% (active)	96.5% (active)	60%	96% (active)	96.1% (active)
CC(=O)N(N)c1ccccc1	8%	56%	57.5%	0%	42%	32.2%	4%	53%	33.3%	4%	51%	57.7%	7%	77% (active)	87.8% (active)	20%	87% (active)	88.4% (active)
CCc1ccc2ccc3ccc(CC)nc3c2n1	74% (active)	96% (active)	96.9% (active)	85% (active)	94% (active)	97.7% (active)	86% (active)	96% (active)	97.8% (active)	72% (active)	91% (active)	82.7% (active)	95% (active)	97% (active)	95.3% (active)	85% (active)	96% (active)	97.7% (active)
CCCCC1(C(O)CC)Sc2ccccc2N1C (stereo not given)	-7%	24%	31.8%	2%	82% (active)	41.5%	-2%	83% (active)	50.6%	1%	36%	65.9%	-14%	67%	61.6%	-12%	90% (active)	56%

— PubChem BioAssay (NCI)
